In PubChem BioAssay (NCATS) one finds Potency and redox activity (% of DA3003) data, which are given here for 40 compounds.

SMILES strings stand for the structures. Inconclusive results are not listed. A call without a number means that no potency is given here. A number with no mark means an inactive call. The source made the active and inactive calls. The call rests on the fitted dose curve; in most records, active means well fitted activation curve with a large enough effect; inconclusive means small, poorly fitted or top-dose-only effect; inactive means flat fitted curve, though single readings scatter.

This assay can be described thus: Primary redox qHTS assay for identification of artifact compounds. (AID 1845223). The note with it: Amplex Red/HRP redox cycling with DTT, fluorescence; series mostly up to 53.8 µM. The gist of the method: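 Amplex Red (25 uM) and HRP (250 mU/mL) in HBSS, with compounds for 15 min, then 250 uM DTT for 30 min, room temperature, dark. Fluorescence 525/598 nm read; normalized to DMSO and 10 uM DA3003; Hill fit.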
On the technique in general: In qHTS, concentration-response curves come from the screen itself.
With `C=C(C)Cn1c(SCC(=O)c2cccs2)nc2sc3c(c2c1=O)CCCC3`, the Potency result is “inactive”.
On the same count and under the same terms, the result for `Cc1cc(NC(=O)NCCN2CCC(O)(Cc3ccccc3)CC2)c2ccccc2n1` reads “inactive”; that for `C=C1C(=O)O[C@@H]2[C@H]3C(C)=CC(=O)C3=C(C)CC[C@@H]12`, “inactive”.
On the same count and under the same terms, the result for `Cn1sc(=O)n(Cc2ccccc2)c1=O` reads “inactive”.
On to `CCO[C@H]1CN(C2CCC(O)(c3ccc4c(c3)OCO4)CC2)C[C@@H]1NC(=O)CNC(=O)c1cccc(C(F)(F)F)c1` (stereo not given in full), for which the Potency result is “inactive”.
The same measure, in the same setting: as for `Cc1cc2occ(CN(C)CCN(C)Cc3cn(-c4cccc(C(F)(F)F)c4)c4ccccc34)c(=O)c2cc1C`, the entry is “inactive”; as for `O=C(Nc1ccc(C(O)(C(F)(F)F)C(F)(F)F)cc1)c1ccc(C(F)(F)F)cc1`, “inactive”; as for `C[C@H]1CO[C@@H]2Cn3cc(C(=O)NCc4ccc(F)cc4F)c(=O)c(O)c3C(=O)N12`, “inactive”.
The same measure, in the same setting: as for `CC1(CO)CC(O)[C@]2(C(=O)O)CCC34CC3(C=CC3[C@]5(C)C(CC[C@]34C)C(C)(CO)[C@@H](O)[C@H](O)[C@@H]5O)C2C1` (stereo not given in full), the entry is “inactive”; as for `C1=Cc2ccccc2C(=C2CCN(CCCCc3nn[nH]n3)CC2)c2ccccc21`, “inactive”; as for `OC1CCC(Nc2nc(-c3ccccc3)nc3[nH]ccc23)CC1` (stereo not given), “inactive”.
On to `C/C=C(/C)C(=O)O[C@H]1[C@H](OC(=O)/C(C)=C\C)[C@@]23C(CC1(C)C)[C@]1(CCC4[C@@]5(C)CC[C@H](O[C@@H]6O[C@H](C(=O)O)[C@@H](O)[C@H](O[C@@H]7O[C@H](CO)[C@H](O)[C@H](O)[C@H]7O[C@@H]7O[C@@H](C)[C@H](O)[C@@H](O)[C@H]7O[C@@H]7OC[C@@H](O)[C@H](O)[C@H]7O)[C@H]6O[C@@H]6O[C@H](CO)[C@H](O)[C@H](O)[C@H]6O)C(C)(C)C5CC[C@@]4(C)[C@]1(C)C[C@H]2O)O[C@H]3O` (stereo not given in full), for which the redox activity (% of DA3003) was 13% [at 11.5 µM].
Turning to `COc1ccc(Oc2c(Cl)cnn(-c3cc(C)cc(C)c3)c2=O)cc1`, the Potency entry is “inactive”.
As for `C=C1CC2OC(=O)C(=C)C2C(O)/C=C(\C)CCC1O` (stereo not given), the Potency result was “inactive”.
The same measure, in the same setting: the result for `CC#C[C@@H](CC(=O)O)c1ccc(OCc2ccc(CN3CCC4(C=Cc5ccccc54)CC3)s2)cc1` reads “inactive”; that for `COc1cc(N(C)CCN(C)C)c(N)cc1Nc1nccc(-c2cn(C)c3ccccc23)n1`, “inactive”; that for `CC(C)=CCCC1(C)/C=C/C(OC(=O)C=C(C)C)C(C)(O)/C=C/C(=O)/C(CO)=C\C1` (stereo not given), “inactive”.
On the same count and under the same terms, the result for `Cc1cc(OCCCS(C)(=O)=O)cc(C)c1-c1cccc(COc2ccc3c(c2)OCC3CC(=O)O)c1` (stereo not given) reads “inactive”; that for `Cc1cc(C)cc(-c2cnc3cc(Cl)c(-c4cccc(O)c4)cc3c2OCCCN)c1`, “inactive”.
On the same count and under the same terms, the result for `O=C1C(Cc2ccc(O)cc2)N2C(=O)CCN(C(=O)NCc3ccccc3)C2CN1Cc1cccc2ccccc12` (stereo not given) reads “inactive”; that for `O=C(COc1ccc(C(=O)c2ccccc2)cc1)NC1CCN(Cc2ccccc2)CC1`, “inactive”; that for `Cc1ccc(C)c(-c2cc(C(F)(F)F)nn2-c2ccc(S(N)(=O)=O)cc2)c1`, “inactive”.
Turning to `Cc1cccc(-c2[nH]ncc2-c2ccnc3ccccc23)n1`, the Potency entry was “inactive”.
The same measure, in the same setting: as for `NS(=O)(=O)c1ccc(N2N=C(c3ccccc3)CC2c2ccccc2)cc1` (stereo not given), the entry is “inactive”; as for `COc1cc(O)cc(/C=C/c2cccc(O)c2)c1`, “inactive”.
On the same count and under the same terms, the result for `COc1ccc(S(=O)(=O)n2cnc3cc(C)c(C)cc32)cc1` reads “inactive”.
Still for that read-out and setting: as for `Cc1ccc(-c2cn3c4c(sc3n2)CCCC4)cc1`, the entry is “inactive”; as for `CC(=O)OC1CC(C)C2(CCC3(CC(=O)OC3O)O2)C2(C)CCCC(C)(C)C12` (stereo not given), “inactive”; as for `CC(=O)c1ccc2c(c1)[C@H](NC(=O)c1ccc(F)c(Cl)c1)[C@H](O)C(C)(C)O2`, “inactive”.
Consider `O=C(NCCCn1ccnc1)c1cc(-c2ccco2)on1`, for which the Potency entry is “inactive”.
`CCN(CC)C(=O)C(c1ccccc1)N1CCN(c2ccc(NC(=O)c3ccccc3-c3cccnc3)cc2F)CC1` (stereo not given): the Potency result is “inactive”.
The same measure, in the same setting: the result for `C=C1C(=O)OC2CC3(C)C(O)C(=O)C=C(C)C3CC12` (stereo not given) reads “inactive”; that for `N#Cc1cc(CN2CCC(Nc3ncnc4sc(Cl)cc34)CC2)ccc1F`, “inactive”.
Still for that read-out and setting: the result for `CC1(C=O)CCCC2(C)C1CCC13CC(CO)C(CCC12)C3` (stereo not given) reads “inactive”; that for `COc1ccc2c(NC(=O)Nc3cccc(C(F)(F)F)n3)ccnc2c1`, “inactive”; that for `COc1ccc(NC(=O)C2C[C@H](C)CC[C@H]2C(C)C)cc1` (stereo not given in full), “inactive”.
Same read-out and setting: as for `CCN(CCNC(=O)Nc1ccccc1Br)c1cccc(C)c1`, the entry is “inactive”.
Turning to `Cc1cc2ncc(C(=O)NCC(C)(C)NCC(=O)N3CCC[C@H]3C#N)cn2n1`, the Potency result is “inactive”.
Same read-out and setting: the result for `Cc1cccc(N2CCN(C(=O)c3cc(S(=O)(=O)N(C)C)ccc3N3CCCC3)CC2)c1C` reads “inactive”; that for `C[C@H]1CC[C@@]2(OC1)O[C@H]1CC3C4CC[C@H]5C[C@@H](O)CC[C@]5(C)C4=CC(=O)[C@]3(C)[C@H]1[C@@H]2C` (stereo not given in full), “inactive”.
